Assay [1] is described as follows: ATG_CRE_CIS: Attagene CIS-FACTORIAL HepG2 Assay for human cAMP Responsive Element (CRE) binding protein 3 (AID 2282926). The following applies: HepG2 CRE cis-reporter, Attagene multiplexed mRNA; actives raise or lower the signal. The procedure, abridged:
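HepG2 cells transiently transfected with a multiplexed reporter library (CRE-driven unit among them) were dosed for 24 h. Reporter mRNA was quantified by RT-PCR, fluorescent labelling, HpaI digestion and capillary electrophoresis, with bidirectional fitting against DMSO baseline.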

The nature of assay [2]: ATG_CMV_CIS: Attagene CIS-FACTORIAL HepG2 Assay for human CMV (Internal Marker) (AID 2282928).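 Also: endpoint acts as a background internal control marker rather than a target.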 Particulars: HepG2 CMV promoter reporter, transcription factor profiling; actives raise or lower the signal. The procedure, abridged:
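HepG2 cells transiently transfected with multiple cis-regulated reporter units; 24 h compound exposure. Reporter mRNA quantified by RT-PCR, 6-FAM primer-extension labeling, HpaI digestion and capillary electrophoresis; bidirectional fitting against DMSO baseline.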

Assay [3] in a line: ATG_AP_1_CIS: Attagene CIS-FACTORIAL HepG2 Assay for human Activator Protein 1 (AP-1) (AID 2282931). Particulars: HepG2 Attagene cis-factorial AP-1 reporter mRNA; actives raise or lower the signal. Summed up: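 HepG2, transient cis-reporter transfection; 24 h; readout RT-PCR/CE fluorescence; DMSO baseline, gain and loss fitted.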
Assay [4] is described as follows: ATG_BRE_CIS: Attagene CIS-FACTORIAL HepG2 Assay for human Bone Morphogenetic Protein (BMP) Response Element (BRE) (AID 2282933). Particulars: HepG2 BMP response element reporter, Attagene transcription factor profiling; actives raise or lower the signal. The procedure, abridged:
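Multiplexed cis-reporter assay, HepG2, 24 h exposure. mRNA from reporter units quantified via RT-PCR/CE; DMSO baseline; bidirectional curve fit.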

A short description of assay [5]: ATG_Ets_CIS: Attagene CIS-FACTORIAL HepG2 Assay for human Erythroblast Transformation Specific (ETS) (AID 2282941). The following applies: HepG2 ETS cis-reporter transcription, actives raise or lower the signal. Summed up: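 HepG2 cells transiently transfected with cis-promoter reporter transcription units were dosed for 24 h; reporter mRNA was measured by RT-PCR, 6-FAM primer extension, HpaI digestion and capillary electrophoresis, with bidirectional fitting against DMSO baseline.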

For assay [6], the target named is Hepatocyte nuclear factor 3-beta (Homo sapiens) (UniProt Q9Y261). The assay is described as follows: ATG_FoxA2_CIS: Attagene CIS-FACTORIAL HepG2 Assay for human Forkhead box A2 (FOXA2) (AID 2282942). The following applies: HepG2 cis-reporter transcription factor activity, 24 h; actives raise or lower the signal. The procedure, abridged:
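24 h dosing of HepG2 bearing cis-reporter constructs; mRNA readout by RT-PCR/CE fluorescence; bidirectional fit, DMSO baseline.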

A short description of assay [7]: ATG_FoxO_CIS: Attagene CIS-FACTORIAL HepG2 Assay for human Forkhead box O (FoxO) (AID 2282943). The following applies: HepG2 Attagene cis-reporter, FoxO element, mRNA; actives raise or lower the signal. The procedure, abridged: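 HepG2 cells transiently transfected with cis-promoter-driven multiple reporter transcription units; 24 h after chemical dosing, reporter mRNA quantified by RT-PCR, fluorescent primer extension, HpaI digestion and capillary electrophoresis. Bidirectional fitting versus DMSO baseline.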

The target in assay [8] is Hypoxia-inducible factor 1-alpha (Homo sapiens) (UniProt Q16665). Briefly: ATG_HIF1a_CIS: Attagene CIS-FACTORIAL HepG2 Assay for human Hypoxia Inducible Factor 1 (HIF1A) (AID 2282951). Particulars: HepG2 Attagene cis-factorial HIF1a reporter transcription; actives raise or lower the signal. The procedure, abridged:
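After 24 h chemical exposure of reporter-transfected HepG2 cells, reporter cDNA was PCR-amplified, labelled by 6-FAM primer extension (2 min 95 C, 20 s 68 C, 10 min 72 C), HpaI-cut (2 h, 37 C) and analysed by CE.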

For assay [9], the target named is Hepatocyte nuclear factor 6 (Homo sapiens) (UniProt Q9UBC0). Briefly: ATG_HNF6_CIS: Attagene CIS-FACTORIAL HepG2 Assay for human Hepatocyte Nuclear Factor 6 (HNF6) (AID 2282952). Particulars: HepG2 Attagene cis-factorial HNF6 reporter transcription; actives raise or lower the signal. Summed up: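 HepG2 cells transiently transfected with cis-element-driven multiple reporter transcription units, dosed 24 h; reporter mRNA quantified by RT-PCR, FAM primer extension, HpaI digestion and capillary electrophoresis; bidirectional fit versus DMSO baseline.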

Assay [10] concerns the target Heat shock factor protein 1 (Homo sapiens) (UniProt Q00613). Briefly: ATG_HSE_CIS: Attagene CIS-FACTORIAL HepG2 Assay for human Heat Shock Transcription Factor 1 (HSE) (AID 2282953). Particulars: HepG2 HSE cis-reporter, Attagene RNA transcription; actives raise or lower the signal. The procedure, abridged:
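Endogenous transcription factor activity captured via cis-promoter reporter units transfected into HepG2; treatment lasted 24 h. Fluorescence intensity of reporter fragments analysed with bidirectional curve fitting, DMSO baseline.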

Assay [11] in a line: ATG_MRE_CIS: Attagene CIS-FACTORIAL HepG2 Assay for human Metal Responsive Element (MRE) (AID 2282954). The following applies: HepG2 MRE cis-reporter transcription, Attagene multiplex; actives raise or lower the signal. The procedure, abridged: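 HepG2 cells transiently transfected with multiple cis-element reporter units measure endogenous MTF1-driven transcription. After 24 h compound exposure, reporter mRNA is quantified by RT-PCR with 6-FAM labelling, HpaI digestion and capillary electrophoresis; bidirectional fits versus DMSO.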

Assay [12] in a line: ATG_SREBP_CIS: Attagene CIS-FACTORIAL HepG2 Assay for human Sterol Regulatory Element Binding (SREBP) (AID 2282962). The following applies: HepG2 Attagene cis-factorial SREBP reporter, mRNA; actives raise or lower the signal. The procedure, abridged:
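HepG2 cells transiently transfected with multiplexed cis-element reporter units report endogenous transcription factor activity. After 24 h of chemical exposure, reporter mRNA was quantified by RT-PCR, 6-FAM labelling, HpaI digestion and capillary electrophoresis; bidirectional fits used DMSO as baseline.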

Assay [13] can be described thus: ATG_VDRE_CIS: Attagene CIS-FACTORIAL HepG2 Assay for human Vitamin D Receptor Element (VDRE) (AID 2282968). The following applies: HepG2 VDRE cis-reporter transcription, actives raise or lower the signal. The procedure, abridged: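 HepG2 cells transiently transfected with cis-element reporter units, dosed 24 h; reporter mRNA measured by RT-PCR, 6-FAM labeling, HpaI digestion and capillary electrophoresis. Activity fitted bidirectionally against DMSO baseline.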

Assay [14] can be described thus: ATG_NF_kB_CIS: Attagene CIS-FACTORIAL HepG2 Assay for human Nuclear Factor Kappa B (NF-kB) (AID 2282991). Particulars: HepG2 Attagene cis-factorial NF-kB reporter mRNA; actives raise or lower the signal. Summed up:
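Fluorescence of labelled RT-PCR products separated by capillary electrophoresis gives reporter mRNA levels from transfected HepG2 cells exposed 24 h; values are fitted in both directions relative to DMSO.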

A short description of assay [15]: ATG_NRF2_ARE_CIS: Attagene CIS-FACTORIAL HepG2 Assay for human Nuclear Factor Erythroid 2 Related Factor 2 (NFR2) response to Antioxidant Response Elements (ARE) (AID 2282992). Particulars: HepG2 Attagene ARE/NRF2 reporter, transcription factor activity; actives raise or lower the signal. Summed up:
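HepG2 cells transiently transfected with multiplexed cis-regulated reporter transcription units measure endogenous transcription factor activity. Reporter mRNA at 24 h is quantified by RT-PCR, fluorescent labelling and capillary electrophoresis, with bidirectional fitting relative to DMSO.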

Assay [16] deals with Cellular tumor antigen p53 (Homo sapiens) (UniProt P04637). The assay is described as follows: ATG_p53_CIS: Attagene CIS-FACTORIAL HepG2 Assay for human p53 Transcription Factor (AID 2282994). The following applies: HepG2 p53 cis-element reporter, Attagene mRNA; actives raise or lower the signal. The procedure, abridged:
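HepG2 cells transiently transfected with multiplexed cis-regulated reporter transcription units read endogenous TF activity. After 24 h compound exposure, reporter mRNA was quantified by RT-PCR, fluorescent labelling, HpaI digestion and capillary electrophoresis; bidirectional fits versus DMSO baseline.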

A short description of assay [17]: ATG_XTT_Cytotoxicity: Cytotoxicity Assessment in the Attagene TRANS-FACTORIAL HepG2 Assay (AID 2283584; active = hit-call score of the fitted dose curve at least 0.9, where 1 is the maximum). The procedure, abridged: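 HepG2 human liver cells, transiently transfected with multiple GAL4-UAS reporter units, were dosed and read at 24 h by XTT as cell number. Loss of signal was fitted relative to DMSO negative control baseline.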
Assay [18] in a line: ATG_GATA_CIS: Attagene CIS-FACTORIAL HepG2 Assay for human GATA Binding Protein (AID 2282944). The following applies: HepG2 GATA cis-element reporter, Attagene multiplex mRNA; actives raise or lower the signal. The procedure, abridged:
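After transfecting HepG2 cells with multiple cis-regulated reporter units, chemicals are dosed for 24 h; isolated RNA undergoes RT-PCR and fluorescent labeling before capillary electrophoresis, with activity expressed against DMSO.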

For assay [19], the target named is Paired box protein Pax-6 (Homo sapiens) (UniProt P26367). The assay is described as follows: ATG_Pax6_CIS: Attagene CIS-FACTORIAL HepG2 Assay for human Paired Box 6 (PAX6) (AID 2282956). Particulars: HepG2 CIS-FACTORIAL PAX6 reporter transcription, RNA readout; actives raise or lower the signal. The procedure, abridged:
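HepG2 cells transiently transfected with multiplexed cis-promoter reporter units (endogenous TF activity) were dosed for 24 h. Reporter mRNA was quantified by RT-PCR, 6-FAM labeling, HpaI digestion and capillary electrophoresis; bidirectional fitting versus DMSO baseline.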

The target in assay [20] is Aryl hydrocarbon receptor (Homo sapiens) (UniProt P35869). The assay is described as follows: ATG_Ahr_CIS: Attagene CIS-FACTORIAL HepG2 Assay for human Aryl Hydrocarbon Receptor (Ahr) (AID 2282930). The following applies: HepG2 AhR cis-factorial reporter transcription; actives raise or lower the signal. The procedure, abridged: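 HepG2 cells transiently transfected with cis-element-driven multiplexed reporter transcription units; endogenous transcription factor activity measured as reporter mRNA 24 h after dosing. RT-PCR, 6-FAM labelling, HpaI digestion, capillary electrophoresis; bidirectional fitting versus DMSO baseline.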

Records with an inconclusive call do not appear. Active and inactive are the calls of the source. The calls were made as follows, unless noted: active = hit-call score of the fitted dose curve at least 0.9, where 1 is the maximum; inactive = score below 0.9.

Cellular tumor antigen p53 (Homo sapiens), sequence (P04637 whole entry, looked up): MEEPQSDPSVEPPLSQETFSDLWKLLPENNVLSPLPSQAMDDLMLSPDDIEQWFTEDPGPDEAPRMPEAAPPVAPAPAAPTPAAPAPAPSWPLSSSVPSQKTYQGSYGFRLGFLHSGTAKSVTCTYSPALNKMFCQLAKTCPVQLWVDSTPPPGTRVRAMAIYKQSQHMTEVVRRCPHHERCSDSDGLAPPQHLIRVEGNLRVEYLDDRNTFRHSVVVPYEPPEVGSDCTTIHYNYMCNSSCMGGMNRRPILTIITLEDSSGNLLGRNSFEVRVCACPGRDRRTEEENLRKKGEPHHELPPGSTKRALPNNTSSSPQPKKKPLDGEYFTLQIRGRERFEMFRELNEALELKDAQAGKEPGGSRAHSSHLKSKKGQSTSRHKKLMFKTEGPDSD
Hepatocyte nuclear factor 3-beta (Homo sapiens), sequence (Q9Y261 whole entry, looked up): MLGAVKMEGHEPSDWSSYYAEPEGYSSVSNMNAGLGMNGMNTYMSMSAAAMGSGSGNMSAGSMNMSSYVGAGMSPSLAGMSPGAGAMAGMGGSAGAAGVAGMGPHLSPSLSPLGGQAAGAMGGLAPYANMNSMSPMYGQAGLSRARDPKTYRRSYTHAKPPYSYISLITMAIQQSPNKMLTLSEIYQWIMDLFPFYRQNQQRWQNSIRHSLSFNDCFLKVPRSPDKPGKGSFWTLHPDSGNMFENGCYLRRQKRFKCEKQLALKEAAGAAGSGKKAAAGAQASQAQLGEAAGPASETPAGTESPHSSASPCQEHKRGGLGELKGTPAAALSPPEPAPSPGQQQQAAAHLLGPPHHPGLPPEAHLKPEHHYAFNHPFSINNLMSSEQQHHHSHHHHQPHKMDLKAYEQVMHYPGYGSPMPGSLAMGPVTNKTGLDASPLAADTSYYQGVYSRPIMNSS
Hepatocyte nuclear factor 6 (Homo sapiens), sequence (Q9UBC0 whole entry, looked up): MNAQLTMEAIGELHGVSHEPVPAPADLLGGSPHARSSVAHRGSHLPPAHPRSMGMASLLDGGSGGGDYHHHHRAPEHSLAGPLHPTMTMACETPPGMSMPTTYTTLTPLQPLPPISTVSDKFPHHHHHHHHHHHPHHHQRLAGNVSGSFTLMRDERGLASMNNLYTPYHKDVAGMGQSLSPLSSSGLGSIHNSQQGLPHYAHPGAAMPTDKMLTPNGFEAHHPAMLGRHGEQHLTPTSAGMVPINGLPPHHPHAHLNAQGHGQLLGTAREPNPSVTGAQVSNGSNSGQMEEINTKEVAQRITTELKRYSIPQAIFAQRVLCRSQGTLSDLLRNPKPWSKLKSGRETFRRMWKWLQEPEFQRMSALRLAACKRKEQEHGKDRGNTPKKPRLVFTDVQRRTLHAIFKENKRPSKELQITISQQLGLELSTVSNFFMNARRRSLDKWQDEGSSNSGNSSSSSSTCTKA
Paired box protein Pax-6 (Homo sapiens), sequence (P26367 whole entry, looked up): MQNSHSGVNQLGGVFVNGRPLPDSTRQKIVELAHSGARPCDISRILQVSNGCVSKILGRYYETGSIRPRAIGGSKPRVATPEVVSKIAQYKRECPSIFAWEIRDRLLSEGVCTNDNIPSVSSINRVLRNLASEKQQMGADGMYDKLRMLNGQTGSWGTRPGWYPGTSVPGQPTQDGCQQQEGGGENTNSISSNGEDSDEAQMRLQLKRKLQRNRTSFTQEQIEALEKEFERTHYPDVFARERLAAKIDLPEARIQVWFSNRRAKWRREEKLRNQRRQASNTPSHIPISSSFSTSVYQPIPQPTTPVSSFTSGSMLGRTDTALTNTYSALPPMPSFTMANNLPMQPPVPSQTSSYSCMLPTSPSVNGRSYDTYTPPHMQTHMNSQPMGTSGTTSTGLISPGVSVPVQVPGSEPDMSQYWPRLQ
Hypoxia-inducible factor 1-alpha (Homo sapiens), sequence (Q16665 whole entry, looked up): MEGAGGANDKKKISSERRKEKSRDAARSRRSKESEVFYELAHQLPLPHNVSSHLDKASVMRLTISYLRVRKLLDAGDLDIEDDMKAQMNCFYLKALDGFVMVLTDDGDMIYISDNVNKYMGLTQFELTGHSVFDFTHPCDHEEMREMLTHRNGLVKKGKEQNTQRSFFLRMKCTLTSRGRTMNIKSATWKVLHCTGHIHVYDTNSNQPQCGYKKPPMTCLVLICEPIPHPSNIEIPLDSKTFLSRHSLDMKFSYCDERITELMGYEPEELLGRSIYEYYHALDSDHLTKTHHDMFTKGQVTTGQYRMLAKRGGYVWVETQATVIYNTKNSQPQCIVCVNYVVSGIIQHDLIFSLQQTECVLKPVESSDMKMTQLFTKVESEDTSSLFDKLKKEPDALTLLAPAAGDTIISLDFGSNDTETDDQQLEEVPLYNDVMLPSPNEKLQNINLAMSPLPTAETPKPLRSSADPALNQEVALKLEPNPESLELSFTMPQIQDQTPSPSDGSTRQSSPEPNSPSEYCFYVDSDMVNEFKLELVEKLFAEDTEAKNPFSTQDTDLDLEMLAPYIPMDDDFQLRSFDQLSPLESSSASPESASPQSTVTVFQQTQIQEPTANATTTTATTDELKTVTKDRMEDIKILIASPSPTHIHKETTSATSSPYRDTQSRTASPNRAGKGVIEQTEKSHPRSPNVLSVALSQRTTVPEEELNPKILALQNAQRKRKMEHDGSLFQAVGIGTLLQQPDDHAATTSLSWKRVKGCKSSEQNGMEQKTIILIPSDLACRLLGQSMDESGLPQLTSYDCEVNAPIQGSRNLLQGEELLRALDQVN
Heat shock factor protein 1 (Homo sapiens), sequence (Q00613 whole entry, looked up, the tested form may be a part): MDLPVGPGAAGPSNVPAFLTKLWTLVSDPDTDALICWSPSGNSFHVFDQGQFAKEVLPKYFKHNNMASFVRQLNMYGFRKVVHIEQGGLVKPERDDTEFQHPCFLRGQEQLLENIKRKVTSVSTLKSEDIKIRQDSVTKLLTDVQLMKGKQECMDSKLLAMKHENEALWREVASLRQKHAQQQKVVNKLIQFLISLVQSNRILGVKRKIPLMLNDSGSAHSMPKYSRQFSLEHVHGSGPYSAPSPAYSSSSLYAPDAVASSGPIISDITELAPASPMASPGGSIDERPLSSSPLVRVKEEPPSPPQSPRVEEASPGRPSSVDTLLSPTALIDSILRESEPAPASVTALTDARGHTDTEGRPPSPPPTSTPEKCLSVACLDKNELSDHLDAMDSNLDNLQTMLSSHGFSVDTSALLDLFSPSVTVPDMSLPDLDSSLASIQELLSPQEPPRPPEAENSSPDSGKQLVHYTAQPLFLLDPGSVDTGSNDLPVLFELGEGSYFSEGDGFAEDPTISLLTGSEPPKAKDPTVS
Aryl hydrocarbon receptor (Homo sapiens), sequence (P35869 whole entry, looked up): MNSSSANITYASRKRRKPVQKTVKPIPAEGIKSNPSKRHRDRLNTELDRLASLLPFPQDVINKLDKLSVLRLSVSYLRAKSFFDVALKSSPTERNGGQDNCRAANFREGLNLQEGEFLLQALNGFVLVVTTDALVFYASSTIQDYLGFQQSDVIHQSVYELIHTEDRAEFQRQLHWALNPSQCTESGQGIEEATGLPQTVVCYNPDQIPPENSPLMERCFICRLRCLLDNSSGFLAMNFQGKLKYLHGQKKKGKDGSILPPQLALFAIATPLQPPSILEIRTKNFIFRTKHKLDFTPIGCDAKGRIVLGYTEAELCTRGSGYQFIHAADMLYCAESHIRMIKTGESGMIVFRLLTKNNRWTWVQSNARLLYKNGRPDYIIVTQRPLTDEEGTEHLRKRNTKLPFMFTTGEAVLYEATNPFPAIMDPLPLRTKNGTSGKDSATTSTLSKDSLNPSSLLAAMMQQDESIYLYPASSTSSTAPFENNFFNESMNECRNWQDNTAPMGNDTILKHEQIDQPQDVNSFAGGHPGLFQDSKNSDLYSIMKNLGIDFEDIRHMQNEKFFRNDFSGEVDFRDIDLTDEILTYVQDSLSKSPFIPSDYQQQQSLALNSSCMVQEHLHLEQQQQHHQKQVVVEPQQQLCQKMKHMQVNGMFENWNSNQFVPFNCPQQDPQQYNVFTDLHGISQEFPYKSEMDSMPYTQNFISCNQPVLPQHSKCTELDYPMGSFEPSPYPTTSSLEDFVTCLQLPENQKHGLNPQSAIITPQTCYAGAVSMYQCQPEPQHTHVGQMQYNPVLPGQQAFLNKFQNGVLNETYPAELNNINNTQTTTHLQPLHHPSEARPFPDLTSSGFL

As to `N#CCCCl`, the result in assay [1], in assay [2], in assay [3], in assay [4], in assay [5] and in assay [6] was inactive. The compound was classed as inactive in [7], in [8], in assay [9], in assay [10], in [11] and in assay [12]. Also, the compound was called inactive in assay [13], in assay [14], in assay [15], in assay [16] and in [17].

One may read the AC50 as the concentration giving half of the maximal activity seen. With `O=C(O)C(Br)Br`, the call in assay [1], in assay [2], in assay [3], in assay [4], in assay [5] and in [6] was inactive. The call in assay [7], in assay [18], in assay [8], in [9], in assay [10] and in assay [11] was inactive. Besides, the compound was called inactive in assay [19], in assay [12], in assay [13], in assay [14], in assay [16] and in [17]. Also, the AC50 in [15] was 1.86 µM (active).

On to `COC(C)(C)CCC[C@H](C)C/C=C/C(C)=C/C(=O)OC(C)C`, for which the call in assay [1], in assay [20], in assay [6], in assay [7], in assay [18] and in assay [8] was inactive. The compound was classed as inactive in assay [9], in [12] and in assay [14]. In addition, the AC50 in [2] was 100 µM (active); in [3] it was 112 µM (active); in assay [19] it was 100 µM (active); in assay [15] it was 52.8 µM (active); in assay [16] it was 157 µM (active).

For the compound `Cc1cc(C)c(C2=C(OC(=O)CC(C)(C)C)C3(CCCC3)OC2=O)c(C)c1`, the AC50 in assay [1] is 127 µM (active); in [3], 174 µM (active); in [10] it was 170 µM (active); in assay [19], 104 µM (active); in [12], 166 µM (active); in [15], 160 µM (active). Besides, the compound was called inactive in assay [2], in assay [20], in assay [5], in assay [6], in assay [7] and in assay [8]. For the same compound, the compound was called inactive in assay [9], in assay [14] and in assay [17].

Source of the values: PubChem BioAssay (EPA / NIEHS).
